Among all 310,000 compounds or so, about 1,000 (0.32%) were called active. Not all results are given here. Potency and affinity values are given separately. A number with no mark means an inactive call. No rule for the calls is given here.
Assay: Inhibition of PhoP regulon, Salmonella typhi GFP reporter cells, confirmation, 4 h (AID 1850);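 also: 0% = induced wells with vehicle and 100% = uninduced wells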
Settings: Salmonella Typhi PhoP-promoter GFP reporter, fluorescence, at 50 µM, active compounds read high

SMILES | inhibition
Cc1ccc(C(=O)Nc2ccccc2Sc2ccccc2)cc1 | 8.29%
Cc1ccc(C(=O)CC(=O)c2ccccc2)cc1 | 2.22%
Cc1cc(Nc2cccc(C(F)(F)F)c2)n2nc(C)nc2n1 | 2.14%
Clc1ccc2c(c1)C(OC1CN3CCC1CC3)c1ccccc1CS2 (centres undefined) | -1.82%
Brc1ccc2c(c1)C(C1=NCCN1)c1ccccc1CS2 (centres undefined) | -3.48%
COc1ccc(C(=O)NCCCOC(=O)c2ccc(OC)cc2)cc1 | -6.57%
CCOC(=O)c1sc(=NC(=O)c2ccc(F)cc2)n(C)c1C | 0.21%
Cc1cc(N2CCN(C3CCCCC3)CC2)nc2cccc(O)c12 | 40.7%
Cc1cc(N2CCC(C)CC2)nc(-c2ccccc2O)n1 | -7.47%
CN(C)c1ccc(/C=N/NC(=O)c2cccc(C(=O)N/N=C/c3ccc(N(C)C)cc3)n2)cc1 | -1.09%
COc1ccc(-c2ccc(=O)n(CC(=O)Nc3cccc(O)c3)n2)cc1OC | -4.09%
O=c1cc(CN2CCN(C/C=C/c3ccccc3)CC2)c2cc(O)c(-c3ccccc3)cc2o1 | 1.7%
O=c1cc(CN2CCN(C/C=C/c3ccccc3)CC2)c2cc(O)ccc2o1 | 0.2%
COc1cc(C(=O)NCC(=O)OCC(=O)Nc2nnc(-c3ccccc3)o2)cc(OC)c1OC | 1.32%
Cc1cc(C)n2nc(S(=O)(=O)NC(C)(C)C)nc2n1 | -11.7%
COc1cccc(NS(=O)(=O)c2nc3nc(C)cc(C)n3n2)c1 | 5.81%
CCOc1cc2[nH]c(=O)n(CCCC(=O)NCc3ccco3)c(=O)c2cc1OCC | -5.99%
O=C(CNS(=O)(=O)/C=C/c1ccccc1)OC1CCOC1=O (centres undefined) | -7.99%
COc1ccc(C(C[N+](=O)[O-])n2nc(C)cc2C)cc1 (centres undefined) | 3.95%
Cc1cc(C)n(C(C[N+](=O)[O-])c2ccc(Cl)cc2)n1 (centres undefined) | 17.4%
O=C(NCCCc1ccncc1)C1CCC(=O)N(Cc2ccc(Cl)cc2)C1 (centres undefined) | 2.99%
CC(C)(C)NC(=S)NNC(=O)[C@H]1C[C@@H]1c1ccccc1 | -2.2%
CCCCCCCCCCOC(=O)Cn1c(COc2ccccc2)[n+](C)c2ccccc21 | 0.36%

SMILES | inhibition
CCCCOC(=O)Cn1c2ccc(OC)cc2c2nc3ccccc3nc21 | -14.3%
CCCCOC(=O)Cn1c(=N)n(CCC)c2ccccc21 | -6.14%
CCCCCOC(=O)Cn1c(=O)oc2ccccc21 | 4.41%
CN(C)C(=O)Oc1cccc(OCc2n(C)c3ccccc3[n+]2C)c1 | -12.8%
CCCCOC(=O)Cn1c(=O)n(CC(=O)OCCCC)c2ccccc21 | 2.5%
CCCCCOC(=O)Cn1c(=O)oc2ccc(C)cc21 | -6.52%
Cc1cccc(OCCCCn2c(CO)nc3ccccc32)c1 | 1.97%
C=C(C)Cn1c(SCC(=O)N/N=C/c2ccccc2)nc2ccccc2c1=O | 2.73%
CCOC(=O)C1CCCN(C(=O)CSc2ccccc2)C1 (centres undefined) | 0.88%
CC(C)(C)c1cc(NS(=O)(=O)c2cccs2)no1 | 2.79%
CC(C)NC(=O)C1CCCN(S(=O)(=O)c2cccc3nonc23)C1 (centres undefined) | 5.72%
CSc1cnc2c(N)nc(N(C)C)nc2n1 | -2.44%
CCOc1cc(NC(=O)C2CC2)c(OCC)cc1NC(=O)CCn1nnc2ccccc21 | 0.44%
CCn1cc(CN2CCC(n3nccc3NC(=O)C3CCCC3)CC2)c(C)n1 | -10.6%
Brc1ccc(-c2nnc(-c3ccco3)o2)cc1 | 7.53%
CN(C)C(=O)Oc1ccc(OCc2n(C)c3ccccc3[n+]2C)cc1 | -10.3%
CCCCc1n(CC(=O)c2ccc(Cl)cc2)c2ccccc2[n+]1C | 0.37%
Cc1nonc1OCCNCc1c(C(=O)N2CCCCCCC2)nc2ccc(Cl)cn12 | 0.8%
Cc1ccc(CN2CC(C(=O)Nc3cc(S(C)(=O)=O)ccc3Cl)CC2=O)cc1 (centres undefined) | -8.57%
CC1(C)Cc2cccc(OCC(=O)N3CCN(c4cccc(C(F)(F)F)c4)CC3)c2O1 | 7.47%
Cc1cc(C)c(OCCNCc2ccccc2)c(C)c1 | -8.25%
COCCCNCCCCOc1c(Cl)cc(C)cc1Br | 1.04%
Cc1cc(Cl)cc(C)c1OCCNCc1ccccc1 | -3.01%

SMILES | inhibition
Cc1cc(C)c(OCCCNCc2ccccc2)c(Br)c1 | 13.8%
CCn1c(N2CCN(CC(=O)Nc3cccc(C)c3C)CC2)nc2ccccc21 | -2.87%
Cc1cccc(NC(=O)CCNC(=O)c2ccco2)c1 | -1.77%
CN(C)c1cnn(-c2ccccc2)c(=O)c1Cl | -7.8%
CC(C)(O)CC[C@H](OC(=O)c1ccccc1)[C@](C)(O)[C@H]1CC[C@@]2(O)C3=CC(=O)[C@@H]4C[C@@H](O)[C@H](O)C[C@]4(C)C3CC[C@]12C (some centres undefined) | 4.63%
COc1ccc(C(C)NC(=O)Cc2ccc(Br)cc2)cc1 (centres undefined) | 3.69%
CCOc1ccccc1NC(=O)c1cccc(NC(=O)C(C)C)c1 | -6.67%
O=C(O)CCN1C(=O)CC(N2C(=O)/C(=C/c3ccc(Cl)cc3)SC2=S)C1=O (centres undefined) | -12.1%
O=C1CC(N2C(=O)/C(=C/C=C/c3ccccc3)SC2=S)C(=O)N1c1ccccc1 (centres undefined) | -6.61%
Cc1ccc(S(=O)(=O)NNC(=O)c2cnn(-c3ccccc3)c2C(F)(F)F)cc1 | -1.38%
CC(C)(C)C(=O)Nc1ccccc1-c1nc2ccccc2[nH]c1=O | -6.56%
O=C(COc1ccccc1[N+](=O)[O-])Nc1ccc(N2CCN(C(=O)c3cccs3)CC2)cc1 | 7.91%
Cc1cc(C(=O)N/N=C/c2ccc(Br)o2)n[nH]1 | -0.33%
O=C1C2C3C=CC(C3)C2C(=O)N1CCCCCCN1C(=O)C2C3C=CC(C3)C2C1=O (centres undefined) | 7.17%
O=C1C=CC(=O)N1Cc1ccccc1 | 18.2%
COc1ccc2nc(-c3ccccc3)nc(C3CCCCC3)c2c1 | -28.1%
COc1ccc(Cl)cc1NC(=O)CN(C)C(=O)c1cc2c(s1)CCC(C)C2 (centres undefined) | -5.36%
Cc1c(CN(C)C)c2c(n1C)C(=O)c1ccc(Br)cc1-2 | -10.7%
Cc1c(CN(C)C)c2c(n1Cc1ccccc1)C(=O)c1ccccc1-2 | 5.65%
O=C(c1nc2ccccn2c1CNCCn1ccc2ccccc21)N1CCOCC1 | -10.1%
COc1ccccc1-c1ccc2nnc(SCC(=O)N3CCCC3)n2n1 | 3.68%
CCn1nc(-c2ccccc2)nc2c(=O)n(C)c(=O)nc1-2 | 14.7%
Cc1ccccc1-n1c2nc(=O)n(C)c(=O)c-2cc2ccccc21 | -5.45%

SMILES | inhibition
Cn1nc(-c2ccccn2)nc2c(=O)n(C)c(=O)nc1-2 | 13.1%
Cc1ccc(-n2c3nc(=O)n(C)c(=O)c-3cc3ccccc32)cc1 | 8.69%
Nc1nonc1-n1nnc(C(=O)N/N=C/c2ccc(F)cc2)c1-c1ccc2c(c1)OCO2 | 3.99%
CC(C)c1ccc(NC(=O)C2CCN(S(C)(=O)=O)CC2)cc1 | 9.77%
O=C(CN1CCN(c2ccccn2)CC1)NC1CCCC1 | -2.6%
CC[C@H]1OC(=O)[C@H](C)[C@@H](O[C@H]2C[C@@](C)(OC)[C@@H](O)[C@H](C)O2)[C@H](C)[C@@H](O[C@@H]2O[C@H](C)C[C@H](N(C)C)[C@H]2O)[C@](C)(O)C[C@@H](C)C(=NOCOCCOC)[C@H](C)[C@@H](O)[C@]1(C)O | -1.81%
CCOC(=O)CCC(=O)O[C@H]1[C@H](O[C@@H]2[C@@H](C)[C@H](O[C@H]3C[C@@](C)(OC)[C@@H](O)[C@H](C)O3)[C@@H](C)C(=O)O[C@H](CC)[C@@](C)(O)[C@H](O)[C@@H](C)C(=O)[C@H](C)C[C@@]2(C)O)O[C@H](C)C[C@@H]1N(C)C | 12.7%
CCC1OC(=O)C(C)C(OC2C[C@@](C)(OC)C(O)C(C)O2)C(C)C(O[C@@H]2OC(C)CC(N(C)C)C2O)[C@](C)(O)CC(C)C(=NOCOCCOC)C(C)C(O)[C@]1(C)O (some centres undefined) | 2.39%
COc1ccccc1C(C(=O)NCc1ccc(F)cc1)N(C(=O)c1csnn1)C1CC1 (centres undefined) | -0.44%
CCN(CC)S(=O)(=O)c1ccc(OC)c(NC(=O)c2ccc(-n3cncn3)c([N+](=O)[O-])c2)c1 | 1.29%
O=C(Cn1c(=O)oc2ccccc21)NCCc1ccccc1 | -10.1%
Cc1cc(C)cc(NC(=O)CSc2nccn2Cc2ccco2)c1 | -0.51%
COc1cc(CNC2CCCC2)cc(Cl)c1OCc1ccccc1F | 11.7%
COc1cc(CNCCc2ccccc2)ccc1OCc1ccc(Cl)nc1 | 26.7%
COc1cc(CNCCO)cc(Cl)c1OCc1ccccc1Cl | -3.95%
OCCNCc1ccc(OCc2ccc(Cl)cc2Cl)cc1 | 6.74%
COc1ccccc1CCNCc1ccc(OC)c(OCc2ccccc2)c1 | -4.13%
COc1cc(CNC2CCCC2)cc(Cl)c1OCc1ccc(F)cc1 | 7.58%
OCCCCNCc1ccc(OCc2ccccc2Cl)cc1 | 26.2%
COc1cc(CNCCO)cc(Br)c1OCc1ccccc1Cl | 9.5%

— PubChem BioAssay AID1850 (Southern Research Specialized Biocontainment Screening …, 2009)
